The values below come from PubChem BioAssay (NCATS).

Experiment [1] can be described thus: qHTS Screen of the MIPE 4.0 Collection Against Ewings Sarcoma (RDES) (AID 1259252).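 For viability (percent of control): 100% = DMSO-treated cells and 0% = medium-only wells without cells.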 Note: nearly all actives have a fitted effect of over 35% in size. Note: potency is the fitted concentration of half-maximal effect. In a few lines: (§1)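 Dose series incubated 48 h with cells in RPMI plus 5% FBS, glutamine and penicillin/streptomycin; cell viability then quantified via CellTiter-Glo.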
The nature of experiment [2]: qHTS Screen of the MIPE 4.0 Collection Against Ewings Sarcoma (TC71) (AID 1259253).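 For viability (% of DMSO): 100% = DMSO-treated cells and 0% = medium-only wells without cells.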 Note: nearly all actives have a fitted effect of over 40% in size. Note: potency is the fitted concentration of half-maximal effect. In short, it runs like this: as §1
Background: qHTS replaces the single test concentration by a dilution series.

Experiment [3] can be described thus: qHTS Screen of the MIPE 4.0 Collection Against Ewings Sarcoma (EW8) (AID 1259255).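 For viability: 100% = DMSO-treated cells and 0% = medium-only wells without cells.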 Note: nearly all actives have a fitted effect of over 35% in size. Note: potency is the fitted concentration of half-maximal effect. In a few lines: as §1
The nature of experiment [4]: qHTS Screen of the MIPE 4.0 Collection Against Ewings Sarcoma (TC32) (AID 1259256).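 For viability (percent of control): 100% = DMSO-treated cells and 0% = medium-only wells without cells.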 Note: nearly all actives have a fitted effect of over 45% in size. Note: potency is the fitted concentration of half-maximal effect. In short, it runs like this:
as §1

Experiment [5] can be described thus: Identifying Small Molecule Inhibitors of Pancreatic Cancer Stem Cells (A2780, Spheroid) (AID 1259357).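 Note: spheroids pre-formed over 14 days in stem cell medium on hydrogel; potency is the fitted concentration of half-maximal effect; compound exposure lasted 48 h before the ATP luminescence read.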 Conditions: Potency: A2780 spheroid viability. In a few lines:
(§2)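 Spheroids grown 14 days in stem cell media on nonadherent hydrogel before screening; cells attached 4 h, then compound exposure 48 h at 37C, 5% CO2. CellTiter-Glo luminescence normalized to DMSO (no inhibition) and no-cell wells (full inhibition).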

A short description of experiment [6]: Identifying Small Molecule Inhibitors of Pancreatic Cancer Stem Cells (Panc1, Spheroid) (AID 1259359).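 Note: compound exposure lasted 48 h before reading.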 Note: potency is the fitted concentration of half-maximal effect. In a few lines:
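After a 4 h attachment period, compounds were pinned into wells and cultures held 48 h under standard incubator conditions. Viability was then measured as CellTiter-Glo luminescence following 10 min at room temperature.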

The nature of experiment [7]: Identifying Small Molecule Inhibitors of Pancreatic Cancer Stem Cells (SN12C, Spheroid) (AID 1259360). Note: potency is the fitted concentration of half-maximal effect. Conditions: Potency: SN12C spheroid viability. In a few lines: as §2
Experiment [8] can be described thus: Identifying Small Molecule Inhibitors of Pancreatic Cancer Stem Cells (A278, Adherent) (AID 1259361).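 Note: viability read after 48 h compound exposure; nearly all actives have a fitted effect of over 35% in size.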 In short, it runs like this: (§3)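 Endpoint: ATP-based luminescence, 48 h drug exposure. Bortezomib at 9.2 uM final as full-kill control; DMSO vehicle as negative control; activity normalized between vehicle and cell-free wells.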
The nature of experiment [9]: NS1 protein of Zika virus - qHTS assay to identify small molecule inhibitors in human HEK 293 cells (AID 1347053).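 For activity change, negative = inhibition: series mostly up to about 46 µM; plate controls were infected untreated cells for no effect and uninfected cells for full effect.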 Note: nearly all actives have a fitted effect of over 55% in size. Note: potency is the fitted concentration of half-maximal effect. In short, it runs like this:
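HEK 293 cells pretreated with compound for 1 h, then infected with ZIKV MR766 (MOI 0.5) for 24 h at 37 C. NS1 detected by TR-FRET with two anti-NS1 antibodies; normalized to uninfected (0%) and infected (100%) wells.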

A short description of experiment [10]: qHTS assay to identify small molecule inhibitors of chordoma cells - UCH-2 (AID 1259356). Note: series mostly up to about 46 µM; % is set by controls: 0 for no effect and ±100 for the full control effect.
Experiment [11] can be described thus: P-glycoprotein substrates identified in KB-8-5-11 adenocarcinoma cell line, qHTS therapeutic library screen (AID 1346987). Note: nearly all actives have a fitted effect of over 65% in size. Note: potency is the fitted concentration of half-maximal effect. In a few lines: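 P-gp-mediated resistance screen: KB-8-5-11 cells treated 72 h with compounds in dose-response. CellTiter-Glo viability.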
Experiment [12] can be described thus: qHTS assay to identify small molecule inhibitors of chordoma cells - UCH-1 (AID 1259355). Note: nearly all actives have a fitted effect of over 55% in size. Note: potency is the fitted concentration of half-maximal effect; series mostly up to about 46 µM. In short, it runs like this: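 Cells (800/well) were seeded and left overnight at 37 C, 5% CO2, then treated with drugs at 15 concentrations plus a combination mix of auranofin, camptothecin, doxorubicin, rubitecan and topotecan. Viability after 48hr was read by CellTiter-Glo luminescence.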

A short description of experiment [13]: Identifying Small Molecule Inhibitors of Pancreatic Cancer Stem Cells (SN12C, Adherent) (AID 1259358).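 Note: potency is the fitted concentration of half-maximal effect; cell survival measured after 48 h of compound exposure.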 In a few lines: as §3
Experiment [14] is described as follows: P-glycoprotein substrates identified in KB-3-1 adenocarcinoma cell line, qHTS therapeutic library screen (AID 1346986). Note: nearly all actives have a fitted effect of over 60% in size. In a few lines: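 Compounds were tested in dose-response against KB-3-1 and KB-8-5-11 cells at 37 degree C for 72 h, and viability was measured by luminescence. AC50 values came from curve fitting with class-based activity calls.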

“And” between values parts separate entries of the source, which are not always exact repeats. Equal values may be shown once. Records with an inconclusive call do not appear. The source holds several records for some structures; these can differ, active in one and inactive in another. The source made the active and inactive calls. Calls come from the whole dose curve; as a rule, active = well fitted curve in the direction sought with a large enough effect; inconclusive = small, poorly fitted or top-dose-only effect, or another doubt; inactive = no such curve, though single readings can be large; an effect the other way counts as inactive or inconclusive.

Turning to `Cc1c(NC(=O)OC[C@@H]2COCCN2)cn2ncnc(Nc3ccc4c(cnn4Cc4cccc(F)c4)c3)c12`, the Potency in experiment [1] was 166 nM (active); in experiment [2], 1050 nM (active); in experiment [3] it was 1480 nM (active); in experiment [4], 935 nM (active).
As for `COCCn1c2c([n+](Cc3cnccn3)c1C)C(=O)c1ccccc1C2=O`, the Potency in experiment [1] was 2.1 nM (active); in [2], 16.6 nM (active); in experiment [3], 4.7 nM (active); in experiment [4], 5.3 nM (active); in experiment [5], 13.2 nM (active); in [7], 105 nM (active). The Potency in experiment [9] was 37.2 nM (active). Also, in experiment [6], the Potency entry was “inactive”. Also, in [8], the IC50 (viability decrease) was 6.6 nM (active).
Turning to `COc1ccc(CC2c3cc(OC)c(OC)cc3CC[N+]2(C)CCC(=O)OCCCCCOC(=O)CC[N+]2(C)CCc3cc(OC)c(OC)cc3C2Cc2ccc(OC)c(OC)c2)cc1OC` (centres undefined), the viability (percent of control) was 121% [at 5.15 µM] (inactive) in experiment [1] and 123% [at 5.15 µM] (inactive) in experiment [4]. In experiment [2], the viability (% of DMSO) was 110% [at 5.15 µM] (inactive). In experiment [3], the viability is 117% [at 5.15 µM] (inactive). Further, in experiment [10], the result was inactive. For the same molecule, the Potency result in experiment [11] is “inactive”. The activity change, negative = inhibition in experiment [9] is -9.69% [at 9.2 µM] (inactive).
As for `COc1cc(C(=O)NS(=O)(=O)c2ccccc2C)ccc1Cc1cn(C)c2ccc(NC(=O)OC3CCCC3)cc12`, the Potency in experiment [1] was 23500 nM (active); in experiment [2] it was 23500 nM (active); in experiment [3], 16600 nM (active); in [4], 18700 nM (active). For the same molecule, the Potency result in experiment [12], in experiment [11] and in [9] was “inactive” in each case. Also, the outcome in experiment [10] was inactive.
For the molecule `CC=CC1=C(C(=O)O)N2C(=O)[C@H](NC(=O)[C@H](N)c3ccc(O)cc3)[C@@H]2SC1`, the Potency entry in experiment [1], in experiment [2], in [3], in experiment [4], in experiment [12] and in experiment [11] was “inactive” in each case. Besides, the Potency result in experiment [9] was “inactive”. The outcome in experiment [10] was inactive.
For `CC1=C(CO)C(=O)O[C@@H]([C@@H](C)[C@H]2CC[C@H]3[C@@H]4C[C@H]5O[C@]56[C@@H](O)C=CC(=O)[C@]6(C)[C@@H]4CC[C@]23C)C1`, the Potency in experiment [1] is 526 nM (active); in experiment [2], 526 nM (active); in experiment [3], 264 nM (active); in experiment [4], 209 nM (active); in experiment [5], 935 nM (active); in experiment [13], 5260 nM (active). Further, the results for the Potency in experiment [6], in [7] and in [9] were 1050 nM (active), 1660 nM (active) and 1480 nM (active), respectively. Moreover, in experiment [8], the IC50 (viability decrease) was 662 nM (active).
Consider `CCC1=C[C@@H]2CN(C1)Cc1c([nH]c3ccccc13)[C@@](C(=O)OC)(c1cc3c(cc1OC)N(C)[C@@H]1[C@@](O)(C(=O)OC)[C@H](OC(C)=O)[C@]4(CC)C=CCN5CC[C@]31[C@@H]54)C2`, for which the Potency in [1] was 14.8 nM (active); in [2] it was 166 nM (active); in experiment [3], 6.6 nM (active); in experiment [9], 4180 nM (active). In experiment [4], the Potency result was “inactive”. Moreover, in [10], the molecule was called inactive.
`CC1(C)O[C@@H]2C[C@@H]3[C@H]4C[C@@H](F)C5=CC(=O)C=C[C@]5(C)[C@@]4(F)[C@@H](O)C[C@]3(C)[C@]2(C(=O)CO)O1`: the Potency result in experiment [1], in experiment [2], in [3], in experiment [4], in experiment [14] and in [11] was “inactive” throughout. Also, the Potency entry in experiment [9] was “inactive”. Besides, in experiment [10], the molecule was called inactive.
For the molecule `COC(=O)C[C@](O)(CCCC(C)(C)O)C(=O)O[C@@H]1C(OC)=C[C@]23CCCN2CCc2cc4c(cc2[C@H]13)OCO4`, the Potency result in [1], in experiment [2], in [3], in experiment [4] and in experiment [9] was “inactive” in each case. The Potency was 199 nM (active) in experiment [12] and 8.2 µM (active) in experiment [11]. The call in experiment [10] was inactive.
As for `Cc1nc2ccc(CN(C)c3ccc(C(=O)N[C@@H](CCC(=O)O)C(=O)O)s3)cc2c(=O)[nH]1`, the Potency was 16.6 nM (active) in [1], 20.9 nM (active) in experiment [2], 26.4 nM (active) in experiment [3] and 33.2 nM (active) in experiment [4]. Further, the Potency entry in experiment [12] and in [9] was “inactive” in each case. Also, in experiment [10], the result was inactive.
Consider `NC1(Cc2ccc(Cl)cc2)CCN(c2ncnc3[nH]ccc23)CC1`, for which the Potency is 16600 nM (active) in [1], 18700 nM (active) in experiment [2], 16600 nM (active) in experiment [3] and 16600 nM (active) in [4].
With `CN1CC[C@@H](c2c(O)cc(O)c3c(=O)cc(-c4ccccc4Cl)oc23)[C@@H](O)C1`, the Potency is 148 nM (active) in experiment [1]; 74.3 nM (active) in experiment [2]; 118 nM (active) in experiment [3]; 148 nM (active) in experiment [4]; 74.3 nM (active) in experiment [5]; 187 nM (active) in experiment [13]. For the same molecule, the Potency was 132 nM (active) in experiment [6], 118 nM (active) in experiment [7] and 833 nM (active) in experiment [9]. In addition, the IC50 (viability decrease) in [8] is 37.2 nM (active).
`O=C(O)CO.[NH2-].[NH2-].[Pt+2]`: the Potency result in experiment [1], in experiment [2], in experiment [3], in [4], in experiment [12] and in experiment [11] was “inactive” in each case. The Potency entry in experiment [9] is “inactive”. Further, in [10], the call was inactive.
For the molecule `O=C(Nc1cc(C(F)(F)F)cc(C(F)(F)F)c1)c1cc(Cl)ccc1O`, the Potency in experiment [1] is 1180 nM (active); in experiment [2], 1050 nM (active); in [3], 2350 nM (active); in experiment [4], 1180 nM (active); in experiment [5], 526 nM (active); in experiment [6] it was 372 nM (active). The Potency in [7] is 833 nM (active); in [11], 187 nM (active) and 820 nM (active); in experiment [9], 2640 nM (active).
`CCn1cc(-c2ccnc3[nH]c(-c4cccc(CN(C)C)c4)cc23)c(-c2ccc(NC(=O)N(C)C)cc2)n1`: the Potency in experiment [1] is 7430 nM (active); in [2] it was 3720 nM (active); in experiment [3] it was 46.9 nM (active); in experiment [4], 46.9 nM (active).
Regarding `Nc1cc(C(F)(F)F)c(-c2cc(N3CCOCC3)nc(N3CCOCC3)n2)cn1`, the Potency in experiment [1] was 372 nM (active); in experiment [2] it was 1050 nM (active); in experiment [3], 590 nM (active); in experiment [4] it was 264 nM (active); in [5], 1480 nM (active); in [6], 833 nM (active). Further, the Potency in experiment [11] was 469 nM (active) and 1.16 µM (active). In [8], the IC50 (viability decrease) is 662 nM (active).
On to `COC(=O)C1=C(C)NC(C)=C(C(=O)OCCN2CCN(C(c3ccccc3)c3ccccc3)CC2)C1c1cccc([N+](=O)[O-])c1` (centres undefined), for which the Potency entry in experiment [1], in experiment [2], in [3] and in experiment [4] was “inactive” in each case. For the same molecule, the call in experiment [10] was inactive. In addition, the Potency in [11] was 20.6 µM (active) and inactive.

The term viability denotes a read-out of living cells in per cent, often relative to untreated cells.
